Screens as filed in PubChem BioAssay.
This is a sample that favours compounds with a hit; in the whole collection about 6.9% have one here.
HP1b binding inh = HTS for Inhibitors of HP1-beta Chromodomain Interactions with Methylated Histone Tails | AlphaScreen HP1-beta / biotin-H3K9me3 peptide binding | Potency, µM (titrated, usually from 114 µM), for the others: at the top dose activity change, negative = inhibition, actives largely listed as inhibitors | 0.56% of 390,000 active | Chromobox protein homolog 1 (Homo sapiens), P83916 | AID 540317, 2011; also: nearly all actives have a fitted effect of over 70% in size
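Compound inhibition of the preformed complex between 50 nM HP1-beta and 50 nM biotinylated H3K9me3 peptide was read by AlphaScreen. Buffer was PBS pH 7.4 with 0.01% Tween-20. Incubations ran 30 min at room temperature, with 10 ug/mL donor/acceptor beads.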
BAZ2B inh = qHTS Assay for Inhibitors of BAZ2B | Potency, µM (doses to about 114 µM), for inactives: top-dose activity change, negative = inhibition, most hits filed as inhibitors | Bromodomain adjacent to zinc finger domain protein 2B (Homo sapiens), Q9UIF8 | AlphaScreen BAZ2B-H3K14Ac peptide displacement | AID 504333, 2011 | 4.4% of 360,000 active; also: % is scaled to controls: 0 for no effect and ±100 for the full control effect; nearly all actives have a fitted effect of over 60% in size
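AlphaScreen luminescence quantifies BAZ2B engagement of H3K14Ac peptide; the protein and biotinylated peptide are both at 50 nM final, buffer PBS pH 7.4 with 0.01% Tween-20, all steps at room temperature.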
JMJD2A Tudor = qHTS Assay for Inhibitors of JMJD2A-Tudor Domain; AlphaScreen JMJD2A-Tudor / H3K4me3 peptide binding; Potency, µM (titrated, usually from 114 µM), without a hit: at the highest dose activity change, negative = inhibition, usual class: inhibitors; 4.4% of 390,000 active; also: % is scaled to controls: 0 for no effect and ±100 for the full control effect; nearly all actives have a fitted effect of over 50% in size
VDR inh = Inhibitors of the vitamin D receptor (VDR): qHTS. Vitamin D3 receptor (Homo sapiens), P11473. VDR-SRC2-3 peptide fluorescence polarization, 2 h. Potency, µM, inactives show max response, negative = inhibition, actives largely listed as inhibitors. 0.93% of 400,000 active; also: % is scaled to controls: 0 for no effect and ±100 for the full control effect
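Two reagent solutions held at 4 deg C in the dark were dispensed, compounds pinned at 23 nl, and the mixture incubated 2 h at room temperature. Read-out: fluorescence polarization of VDR–SRC2-3 peptide binding.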
L3MBTL1 block = qHTS Assay for the Inhibitors of L3MBTL1; Lethal(3)malignant brain tumor-like protein 1 (Homo sapiens), Q9Y468; AlphaScreen L3MBTL1–H3K9me1 peptide binding; Potency, µM (top dose mostly 57.1 µM), without a hit: top-dose activity, negative = inhibition, usual class: inhibitors; 0.66% of 230,000 active; also: % is scaled to controls: 0 for no effect and ±100 for the full control effect; nearly all actives have a fitted effect of over 60% in size
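AlphaScreen assay: L3MBTL1 (50 nM final) was preincubated 30 min at room temperature with biotinylated H3(1-15)K9me1 peptide (75 nM final), then 30 min with library compounds; streptavidin donor and nickel chelate acceptor beads (10 ug/mL final) added, 30 min dark.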
PLK1 PBD block = qHTS for Inhibitors of PLK1-PDB (polo-like kinase 1 - polo-box domain): Primary Screen | Serine/threonine-protein kinase PLK1 (Homo sapiens), P53350 | Plk1 PBD binding of FITC phosphopeptide, fluorescence polarization | Potency, µM, without a hit: max response, negative = inhibition, hits mostly inhibitors | 2.8% of 360,000 active | AID 720504, 2013; also: series mostly up to about 57 µM; % is scaled to controls: 0 for no effect and ±100 for the full control effect; nearly all actives have a fitted effect of over 65% in size
The depositor's hits bear a star; u = inconclusive; x = not tested or not shown; [ ] = dose if it differs, or a comment. Calls follow the shape of the dose curve; as a rule, active = well fitted curve in the direction sought with a large enough effect; inconclusive = small, poorly fitted or top-dose-only effect, or another doubt; inactive = no such curve, though single readings can be large; an effect the other way counts as inactive or inconclusive. Potency is read from the fitted curve at half-maximal effect.

SMILES	HP1b binding inh	BAZ2B inh	JMJD2A Tudor	VDR inh	L3MBTL1 block	PLK1 PBD block
O=C(CSc1nccn(-c2ccc3c(c2)OCCO3)c1=O)Nc1ccccc1	14.2%	-1.9%	-24.1%	u	-2.2%	21.2µM*
Cc1ccc(NC(=O)CC2Sc3ccccc3NC2=O)c(C)c1 (stereo not drawn)	78.4%	19.2%	-8.2%	3.3%	x	x
Cc1cccc(-n2c(-c3ccncc3)n[nH]c2=S)c1C	11.1%	-12.9%	12.6µM*	u	3.9%	-3.3%
O=C(Cn1cccc1C(=O)c1ccccc1)NCc1ccc(Cl)cc1	38.7%	-6.8%	-12.6%	-33.4%	x	-3.8%
CCSc1nc(=S)cc(C)[nH]1	3.8%	18.8%	-10.9%	79.4µM*	21.0%	26.7µM*
O=C(c1ccco1)N(CCC(c1ccccc1)c1ccco1)Cc1ccccc1 (stereo not drawn)	-1.4%	50.1µM*	56.2µM*	-18.4%	u	u
COc1ccc(-c2ccc(N(C)C)cc2)cc1C1C2C=CCCC2(C)C(=O)N1Cc1ccccc1 (stereo not drawn)	u	x	8.91µM*	5.2%	x	x
O=C(Nc1cc(Cl)cc(Cl)c1)c1ccc(F)c(S(=O)(=O)N2CCN(c3ccccc3F)CC2)c1	24.5%	2.3%	-16.5%	-1.2%	x	x
O=C(C1CC1)N1CCc2cc(Br)cc(S(=O)(=O)NCc3ccccn3)c21	22.9%	8.3%	2.82µM*	2.3%	x	-3.6%
COc1cccc(/C=C2\SC(=S)N(CC3CCCO3)C2=O)c1 (stereo not drawn)	-51.6%	8.91µM*	u	-14.4%	-28.3%	-7.8%
CCC1(C)Cc2sc3c(=O)[nH]c(=S)[nH]c3c2CO1 (stereo not drawn)	-1.0%	u	-10.5%[11.4 µM]	-16.3%	x	10.6µM*
O=c1oc2ccc3ccccc3c2cc1-c1nnc(Nc2cc(C(F)(F)F)ccc2Cl)s1	37.1%	2.7%	0.3%	0.2%	x	x
CCc1ccc(CNC(=O)c2cnc3sc(N4CCCC4)nn3c2=O)cc1	29.8%	-1.4%	u	11.0%	x	x
C/C(=N\NC(=S)Nc1ccc(F)cc1)c1ccc2c(c1)OCCO2	u	35.5µM*	31.6µM*	-1.6%	u	-6.9%
Nc1ccccc1Nc1cc(-c2ccccc2)nn1-c1ccccc1	u	35.5µM*	31.6µM*	-6.2%	u	-7.4%
COC(=O)[C@@]1(Cc2ccc(F)cc2)[C@H]2c3cc(C(=O)N(C)C)n(Cc4ccc(OC(F)(F)F)cc4)c3C[C@H]2CN1C(=O)c1ccccc1	x	-37.8%	x	x	-0.2%	x
COc1ccc(Cn2ccnc2)cc1[N+](=O)[O-]	9.1%	-21.9%	-11.4%	-19.8%	8.5%	-10.4%
CCOC(=O)C1Cc2cc3c(cc2C1=O)CC(C(=O)OCC)C3=O (stereo not drawn)	x	-26.7%	x	x	-1.6%	x
CN(CC(=O)Nc1ccccc1C(F)(F)F)C(=O)c1cc(Cl)nc2ccccc12	15.0%	9.2%	-16.6%	14.2%	5.5%	-5.0%
Cc1cc(OCC(=O)Nc2ccc(S(=O)(=O)N3CCN(C)CC3)cc2)ccc1Cl	50.7%	4.4%	-3.5%	11.0%	2.2%	-8.1%
Cn1c(SCC(=O)NC2CCCC2)nnc1-c1ccncc1	34.1%	-11.5%	-10.3%	0.5%	6.8%	2.7%
Cc1ccc(N2CCN(C(=O)C3CCN(S(=O)(=O)c4ccc5c(c4)oc(=O)n5C)CC3)CC2C)cc1 (stereo not drawn)	12.2%	-15.6%	-15.2%	-4.6%	x	x
NS(=O)(=O)c1ccc(-c2c(-c3ccccc3)sc3ccccc23)cc1	12.5%	56.2µM*	79.4µM*	-8.2%	u	3.0%
COc1ccc(CNC(=O)c2cnc(N3CCOCC3)c3ccccc23)cc1	33.7%[57 µM]	-3.8%	-4.8%	9.6%	x	x
CCN(CC)c1ccc(NC(=O)CNCc2ccccc2Cl)c(C)c1	25.1µM*	17.8µM*	10µM*	14.3%	x	-14.1%
SMILES	HP1b binding inh	BAZ2B inh	JMJD2A Tudor	VDR inh	L3MBTL1 block	PLK1 PBD block
Cc1ccc(C(=O)O)cc1N1C(=O)c2cccc3c([N+](=O)[O-])ccc(c23)C1=O	-16.0%	50.1µM*	56.2µM*	-13.7%	22.4µM*	u
CN(C)c1ccc(C=c2c3cc(O)ccc3n3c2cc(-c2ccccc2)[n+]3C)cc1	50.1µM*	x	25.1µM*	-26.2%	x	u
NS(=O)(=O)c1ccc(NC(=O)CN2CCN(S(=O)(=O)c3ccc(F)cc3)CC2)cc1	10.8%	-13.4%	14.1µM*	u	x	4.74µM*
Cc1[nH]n(-c2ccccc2)c(=O)c1N=Nc1cccc(S(=O)(=O)N2CCOCC2)c1	u	-2.0%	56.2µM*	7.8%	0.1%	-4.2%
COc1ccc(NC(=O)CN2CCCCC2)cc1S(=O)(=O)N1CCCCC1	u	x	2.51µM*	9.0%	-1.0%	2.7%
CCOc1ccc(C2C(C(=O)c3ccc(C)o3)=C(O)C(=O)N2c2cc(C)on2)cc1OC (stereo not drawn)	10.5%	-26.2%[57.1 µM]	-34.1%	-6.1%	x	-8.3%
COCC(=O)N1CCC2(CCN(Cc3ccccc3)CC2)CC1	x	x	x	-0.8%	x	x
CCn1cc(C(=O)N[C@@H](C)C(=O)NCCCn2ccnc2)c(=O)c2cc3c(cc21)OCO3	17.4%	-16.2%	-5.6%	6.1%	x	-10.5%
OCCNCc1c(OCc2ccc(Cl)cc2)ccc2ccccc12	34.9%	6.5%	-12.1%	-20.9%	x	-12.7%
CN1CCN(CC#CCC(O)(c2ccccc2)c2ccccc2)CC1	14.8%	-22.2%	-11.1%	-7.4%	-5.4%	-16.3%
CC(C)Oc1ccc(CNS(=O)(=O)c2ccc3c(c2)C(C)(C)C(=O)N3C)cc1	27.5%	2.9%	8.8%	8.4%	x	x
Cc1ccc(NC(=O)c2ccc(-n3c(C)nnc3C)cc2)cc1F	11.8%[57 µM]	0.7%	-4.8%	2.5%	x	x
CCCNc1nc(Nc2ccc(C)c(Cl)c2)c2cnn(C)c2n1	18.6%	3.6%	-25.1%	0.4%	x	-1.3%
